# Laboratory results as given in PubChem BioAssay (Tox21).
# Records with an inconclusive call do not appear. A call without a number means that no potency is given here. Active and inactive are the calls of the source. Unless noted, the call rests on the fitted dose curve; in most records, active means well fitted curve in the direction sought with a large enough effect in the repeat runs; inconclusive means weak or mixed curves; inactive means no such curve, though single readings can be large; an effect the other way counts as inactive or inconclusive.
# Experiments:
# [1] = target: Peroxisome proliferator-activated receptor delta (Homo sapiens) (UniProt Q03181); assay: qHTS assay to identify small molecule agonists of the peroxisome proliferator-activated receptor delta (PPARd) signaling pathway (AID 743212; calls by dose curve)
# Peroxisome proliferator-activated receptor delta (Homo sapiens), sequence (Q03181 whole entry, looked up): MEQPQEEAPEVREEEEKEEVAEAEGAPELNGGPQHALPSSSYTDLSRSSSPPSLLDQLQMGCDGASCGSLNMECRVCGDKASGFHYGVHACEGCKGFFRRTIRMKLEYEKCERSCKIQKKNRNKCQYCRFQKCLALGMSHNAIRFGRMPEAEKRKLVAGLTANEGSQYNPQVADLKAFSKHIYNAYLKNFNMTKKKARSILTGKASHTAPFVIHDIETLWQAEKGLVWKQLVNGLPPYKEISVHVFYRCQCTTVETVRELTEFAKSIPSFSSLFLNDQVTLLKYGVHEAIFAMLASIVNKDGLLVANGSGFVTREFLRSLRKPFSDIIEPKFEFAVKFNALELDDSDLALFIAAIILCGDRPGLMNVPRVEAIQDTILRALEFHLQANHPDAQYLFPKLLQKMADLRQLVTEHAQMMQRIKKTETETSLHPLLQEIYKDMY
# How it was run: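 GeneBLAzer PPARd UAS-bla HEK293H cells (beta-lactamase reporter under UAS control), plated and rested 5 h at 37 C, then exposed to compounds in DMSO at 37 C; LiveBLAzer B/G FRET substrate added, 2 h room temperature, fluorescence read.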
# [2] = qHTS assay to identify small molecule antagonists of the peroxisome proliferator-activated receptor delta (PPARd) signaling pathway - cell viability counter screen (AID 743213); further: nearly all actives have a fitted effect of over 50% in size
# How it was run: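 Agonist-stimulated (L165041, 300 nM final) HEK293H PPARd UAS-bla cells are exposed to compounds for 17 h at 37 C, and ATP-based luminescence (CellTiter-Glo) from the same wells reports cytotoxicity.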
# [3] = target: Peroxisome proliferator-activated receptor delta (Homo sapiens) (UniProt Q03181); assay: qHTS assay to identify small molecule antagonists of the peroxisome proliferator-activated receptor delta (PPARd) signaling pathway (AID 743215; active means well fitted inhibition curve with a large enough effect in the signal ratio in the repeat runs, not every such curve was filed as active; the % refers to the signal ratio; further: potency means the concentration at half of the fitted maximal effect)
# How it was run: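 Inhibition of L165041-driven (300 nM final) PPARd signaling is scored in HEK293H UAS-bla cells. Exposure lasts 17 h at 37 C; beta-lactamase activity is then read by FRET substrate fluorescence after 2 h at room temperature.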
# [4] = qHTS assay to identify small molecule agonists of the farnesoid-X-receptor (FXR) signaling pathway - cell viability counter screen (AID 743218); further: nearly all actives have a fitted effect of over 45% in size; further: potency means the concentration at half of the fitted maximal effect
# How it was run: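 Cytotoxicity counter-screen run in parallel, same wells: FXR-UAS-bla HEK 293T cells dosed 16 h at 37 C, viability read by CellTiter-Glo luminescence after 30 min at room temperature.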
# [5] = qHTS assay to identify small molecule antagonists of the farnesoid-X-receptor (FXR) signaling pathway - cell viability counter screen (AID 743221; active means well fitted cell-killing curve with a large enough effect in the repeat runs, not every such curve was filed as active; further: nearly all actives have a fitted effect of over 50% in size)
# How it was run: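 Cytotoxicity is taken from ATP luminescence (CellTiter-Glo, 30 min, room temperature) in FXR-bla HEK 293T cells previously incubated 16 h at 37 C with compound and chenodeoxycholic acid at 50 uM final.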
# [6] = qHTS assay to identify small molecule agonists of the vitamin D receptor (VDR) signaling pathway - cell viability counter screen (AID 743224); further: nearly all actives have a fitted effect of over 50% in size; further: potency means the concentration at half of the fitted maximal effect
# How it was run: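 Viability is measured in the same wells as the VDR-bla reporter assay: after 16 h compound treatment and 2 h substrate loading, CellTiter-Glo is added and luminescence read 30 min later.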
# [7] = qHTS assay to identify small molecule antagonists of the vitamin D receptor (VDR) signaling pathway - cell viability counter screen (AID 743225); further: nearly all actives have a fitted effect of over 50% in size; further: potency means the concentration at half of the fitted maximal effect
# How it was run: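 Same-well multiplex: following 16 h treatment of HEK 293T cells carrying a UAS-driven beta-lactamase reporter with compound and agonist (3 nM final), and a 2 h FRET substrate step, CellTiter-Glo was added and luminescence read after 30 min.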
# [8] = qHTS assay to identify small molecule agonists of the NFkB signaling pathway - cell viability counter screen (AID 1159515; calls by dose curve; further: nearly all actives have a fitted effect of over 55% in size; further: potency means the concentration at half of the fitted maximal effect)
# How it was run: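 Multiplexed viability readout: after the 5 hr compound exposure and 1.5 hr FRET substrate step, CellTiter-Glo reagent went into the same NFkB-bla ME-180 wells; ATP luminescence was measured after 30 min at room temperature.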
# [9] = qHTS assay to identify small molecule agonists of the endoplasmic reticulum stress response signaling pathway - cell viability counter screen (AID 1159517; calls by dose curve; further: nearly all actives have a fitted effect of over 50% in size; further: potency means the concentration at half of the fitted maximal effect)
# How it was run: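 Luminescence readout: CellTiter-Glo, 30 min RT, same wells as the ESRE-bla reporter read. HeLa ESRE-bla, 1,500 cells/well, o/n 37 C; cpd 5 hr 37 C/5% CO2.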
# [10] = qHTS assay to identify small molecule antagonists of the retinoid-related orphan receptor gamma (ROR-gamma) signaling pathway - cell viability counter screen (AID 1159520); further: nearly all actives have a fitted effect of over 50% in size; further: potency means the concentration at half of the fitted maximal effect
# How it was run: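 Tet-on ROR gamma CHO cells (1,000/well) were plated 4 hr, given compounds in DMSO for 2 hr at 37 C, then induced with 1 uM final doxycycline for 16 hr. Viability was read as ATP by CellTiter-Glo luminescence after 30 min.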
# [11] = target: Nuclear receptor ROR-gamma (Homo sapiens) (UniProt P51449); assay: qHTS assay to identify small molecule antagonists of the retinoid-related orphan receptor gamma (ROR-gamma) signaling pathway (AID 1159521; further: nearly all actives have a fitted effect of over 50% in size; further: potency means the concentration at half of the fitted maximal effect)
# How it was run: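 Inducible-expression reporter assay: doxycycline (1 uM final) switched on RORγ in CHO cells bearing a ROR response element-luciferase construct, with test compounds present from 2 h beforehand. Decreased luminescence after 16 h defined antagonist activity.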
# [12] = qHTS assay to identify small molecule agonists of the AP-1 signaling pathway - cell viability counter screen (AID 1159525; calls by dose curve; further: nearly all actives have a fitted effect of over 55% in size; further: potency means the concentration at half of the fitted maximal effect)
# How it was run: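 ME-180 AP-1-bla, 2500 cells/well, Opti-MEM + 0.5% dialyzed FBS; overnight 37 °C; cpd 15-pt titration, 5 h 37 °C; CellTiter-Glo 30 min RT; luminescence read; normalised to TOAB and DMSO controls.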
# [13] = qHTS assay to identify small molecule agonists of the AP-1 signaling pathway (AID 1159526; calls by dose curve)
# [14] = target: Retinoic acid receptor RXR-alpha (Homo sapiens) (UniProt P19793); assay: qHTS assay to identify small molecule agonists of the RXR signaling pathway (AID 1159527; calls by dose curve; further: nearly all actives have a fitted effect of over 35% in size; further: potency means the concentration at half of the fitted maximal effect)
# Retinoic acid receptor RXR-alpha (Homo sapiens), sequence (P19793 whole entry, looked up): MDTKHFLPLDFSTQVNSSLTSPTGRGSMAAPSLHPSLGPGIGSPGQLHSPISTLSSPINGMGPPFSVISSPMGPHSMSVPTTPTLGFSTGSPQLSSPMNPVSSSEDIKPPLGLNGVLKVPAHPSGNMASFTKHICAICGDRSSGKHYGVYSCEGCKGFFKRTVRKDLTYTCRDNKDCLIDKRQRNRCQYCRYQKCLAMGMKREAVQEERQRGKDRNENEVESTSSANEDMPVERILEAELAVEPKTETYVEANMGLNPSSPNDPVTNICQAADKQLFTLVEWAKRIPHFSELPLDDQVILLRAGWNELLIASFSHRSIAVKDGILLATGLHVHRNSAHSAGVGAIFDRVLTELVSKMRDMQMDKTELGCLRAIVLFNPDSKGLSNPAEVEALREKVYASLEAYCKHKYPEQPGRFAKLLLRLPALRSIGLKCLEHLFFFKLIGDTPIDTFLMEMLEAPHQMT
# How it was run: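 Compounds in DMSO were added to RXR-alpha-UAS-bla HEK 293T cells kept in 2% charcoal-stripped serum, and incubated 16 hr at 37 C with 5% CO2. Reporter signal came from a 2 hr B/G FRET substrate step.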
# [15] = qHTS assay to identify small molecule agonists of the peroxisome proliferator-activated receptor delta (PPARd) signaling pathway - cell viability counter screen (AID 743211); further: nearly all actives have a fitted effect of over 55% in size; further: potency means the concentration at half of the fitted maximal effect
# How it was run: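 Tox21 library compounds, delivered in DMSO, were incubated 17 h with PPARd-bla HEK293H cells; cytotoxicity was taken from CellTiter-Glo luminescence read 30 min after reagent addition.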
# [16] = target: Bile acid receptor (Homo sapiens) (UniProt Q96RI1); assay: qHTS assay to identify small molecule agonists of the farnesoid-X-receptor (FXR) signaling pathway (AID 743220; active means well fitted activation curve with a large enough effect in the signal ratio in the repeat runs, not every such curve was filed as active; the % refers to the signal ratio)
# Bile acid receptor (Homo sapiens), sequence (Q96RI1 whole entry, looked up): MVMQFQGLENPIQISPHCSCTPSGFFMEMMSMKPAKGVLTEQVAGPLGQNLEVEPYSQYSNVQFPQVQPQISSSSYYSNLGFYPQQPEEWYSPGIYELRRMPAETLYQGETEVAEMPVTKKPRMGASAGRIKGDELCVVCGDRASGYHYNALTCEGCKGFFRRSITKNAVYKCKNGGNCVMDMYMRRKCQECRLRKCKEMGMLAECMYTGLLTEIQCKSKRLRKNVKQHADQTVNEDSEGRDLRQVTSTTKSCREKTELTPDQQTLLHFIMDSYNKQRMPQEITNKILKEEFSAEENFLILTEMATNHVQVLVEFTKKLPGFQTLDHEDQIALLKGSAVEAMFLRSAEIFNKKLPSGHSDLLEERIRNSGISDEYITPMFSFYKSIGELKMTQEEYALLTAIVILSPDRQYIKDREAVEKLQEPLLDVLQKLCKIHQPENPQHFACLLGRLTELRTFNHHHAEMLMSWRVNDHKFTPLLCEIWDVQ
# How it was run: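 Beta-lactamase reporter under UAS control in GeneBLAzer FXR HEK 293T cells (5000/well) measured with LiveBLAzer FRET substrate after 2 h at room temperature. Compound exposure lasted 16 h at 37C.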
# [17] = target: Vitamin D3 receptor (Homo sapiens) (UniProt P11473); assay: qHTS assay to identify small molecule agonists of the vitamin D receptor (VDR) signaling pathway (AID 743222; calls by dose curve)
# Vitamin D3 receptor (Homo sapiens), sequence (P11473 whole entry, looked up): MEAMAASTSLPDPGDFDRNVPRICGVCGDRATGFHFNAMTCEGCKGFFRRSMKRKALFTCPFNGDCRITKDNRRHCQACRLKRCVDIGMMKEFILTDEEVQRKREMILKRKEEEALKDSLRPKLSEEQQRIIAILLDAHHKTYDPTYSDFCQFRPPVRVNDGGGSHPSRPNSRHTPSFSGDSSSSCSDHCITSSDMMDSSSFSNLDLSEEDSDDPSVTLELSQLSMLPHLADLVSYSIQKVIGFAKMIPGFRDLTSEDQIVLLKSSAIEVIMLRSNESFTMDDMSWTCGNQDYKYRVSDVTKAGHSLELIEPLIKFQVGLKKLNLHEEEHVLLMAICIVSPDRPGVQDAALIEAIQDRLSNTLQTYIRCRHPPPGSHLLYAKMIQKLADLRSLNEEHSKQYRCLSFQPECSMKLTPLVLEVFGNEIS
# How it was run: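 Quantitative HTS agonist-mode screen: compounds in DMSO were pin-transferred onto VDR-bla cells and incubated 16 h at 37C, 5% CO2. Reporter activity was detected with LiveBLAzer B/G FRET substrate after 2 h at room temperature.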
# [18] = target: Vitamin D3 receptor (Homo sapiens) (UniProt P11473); assay: qHTS assay to identify small molecule antagonists of the vitamin D receptor (VDR) signaling pathway (AID 743223; active means well fitted inhibition curve with a large enough effect in the signal ratio in the repeat runs, not every such curve was filed as active; the % refers to the signal ratio)
# How it was run: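 Quantitative HTS in VDR-bla reporter cells stimulated with 1alpha,25-dihydroxyvitamin D3, 3 nM final. Compound exposure 16 h, 37C, 5% CO2. Read-out: beta-lactamase FRET substrate fluorescence, 2 h RT.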
# [19] = qHTS assay to identify small molecule agonists of the endoplasmic reticulum stress response signaling pathway (AID 1159516; active means well fitted activation curve with a large enough effect in the signal ratio in the repeat runs, not every such curve was filed as active; the % refers to the signal ratio)
# How it was run: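 Tox21 10K library screened in quantitative HTS format on ESRE-bla HeLa cells, a beta-lactamase reporter under ER stress response element control; 5 hr treatment, FRET read.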
SMILES,Potency [1],Potency [2],Potency [3],Potency [4],Potency [5],Potency [6],Potency [7],Potency [8],Potency [9],Potency [10],Potency [11],Potency [12],Potency [13],Potency [14],Potency [15],Potency [16],Potency [17],Potency [18],Potency [19]
Nc1cc(Cl)ccc1Cl,inactive,inactive,inactive,inactive,inactive,inactive,inactive,inactive,inactive,inactive,inactive,inactive,inactive,inactive,,,,,
O=C(NC(=O)c1ccccc1Cl)Nc1ccc(OC(F)(F)F)cc1,inactive,,inactive,inactive,inactive,inactive,inactive,inactive,inactive,inactive,inactive,inactive,inactive,inactive,inactive,inactive,inactive,inactive,
CCCCC/C=C\C/C=C\C/C=C\C/C=C\CCCC(=O)NCC(=O)O,,,,29.8 µM (active),,,,inactive,,inactive,inactive,,,inactive,,,inactive,,inactive
Cc1ccc2cc3c(ccc4ccccc43)c3c2c1CC3,,,,inactive,inactive,inactive,inactive,inactive,inactive,inactive,inactive,inactive,inactive,inactive,inactive,,inactive,inactive,
CCOP(=S)(OCC)SC(CCl)N1C(=O)c2ccccc2C1=O (stereo not drawn),inactive,,,,inactive,inactive,,inactive,,inactive,inactive,inactive,inactive,,inactive,,inactive,,inactive
CN(C)CCc1c[nH]c2ccccc12,,inactive,,,inactive,,inactive,inactive,,inactive,inactive,inactive,,,inactive,,,inactive,inactive
CCCCON=O,inactive,,inactive,,inactive,inactive,,inactive,,inactive,,inactive,inactive,inactive,inactive,,inactive,inactive,inactive
Cc1c([N+](=O)[O-])c(C)c([N+](=O)[O-])c(C(C)(C)C)c1[N+](=O)[O-],inactive,inactive,inactive,,,inactive,,inactive,,inactive,,inactive,inactive,12.3 µM (active),inactive,,inactive,inactive,inactive
S=C=NCCc1ccccc1,inactive,inactive,inactive,,,,,inactive,,,,inactive,,,,,,inactive,inactive
COc1nc(C)nc(NC(=O)NS(=O)(=O)c2ccccc2Cl)n1,,inactive,,inactive,inactive,inactive,inactive,inactive,,inactive,inactive,inactive,inactive,inactive,inactive,,inactive,inactive,inactive
CSC1=N[C@@](C)(c2ccccc2)C(=O)N1Nc1ccccc1,inactive,,,,,,,inactive,,,10.9 µM (active),inactive,inactive,inactive,inactive,inactive,inactive,inactive,inactive
N#CCCl,,,,inactive,inactive,inactive,inactive,inactive,,inactive,inactive,inactive,inactive,,inactive,inactive,,inactive,inactive
CN,,inactive,,inactive,inactive,inactive,inactive,inactive,,inactive,inactive,inactive,inactive,inactive,inactive,,,inactive,inactive
O=Cc1ccccc1,inactive,,inactive,inactive,inactive,,,inactive,,inactive,inactive,inactive,inactive,inactive,inactive,inactive,,inactive,inactive
CC1CCCC1,inactive,inactive,inactive,inactive,,inactive,,inactive,,inactive,inactive,inactive,,,inactive,,inactive,inactive,inactive
CN=C=O,inactive,,inactive,inactive,inactive,inactive,inactive,inactive,,inactive,inactive,inactive,inactive,,inactive,,,,inactive
Fc1ccc(C(OCCN2CCN(CCCc3ccccc3)CC2)c2ccc(F)cc2)cc1,,,29.8 µM (active),,,29.8 µM (active),21.3 µM (active),23.9 µM (active),26.8 µM (active),29.8 µM (active),13.3 µM (active),21.3 µM (active),,,16.8 µM (active),,,,
c1ccc2c(c1)cc1ccc3cccc4ccc2c1c34,,,,inactive,inactive,,,inactive,inactive,inactive,inactive,inactive,,,inactive,,,,
COP(=O)(OC)Oc1ccc([N+](=O)[O-])cc1,,inactive,,inactive,inactive,inactive,inactive,inactive,inactive,inactive,inactive,inactive,inactive,,inactive,,,,
